# From PubChem
# IL-1B inflam inh: qHTS for Inhibitors of Inflammasome Signaling: IL-1-beta AlphaLISA Primary Screen. THP-1 LPS/ATP IL-1B secretion, AlphaLISA, 16 h; active compounds read low. activity change, % at 57.5 µM. hit rate 4.7% among 360,000. AID 743279, 2014; in the data active = activity change below about -50%; inconclusive = mostly about -30% to -49%
#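 Secreted IL-1B measured by AlphaLISA bead assay after 16 h compound exposure of THP-1 cells; compounds (final up to 57.5 uM) added 1 h before LPS (250 ng/mL) and ATP (1.25 mM) stimulation; lower signal means less secretion.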
# TGFb inhibitor: qHTS for Inhibitors of TGF-b. Potency, µM (top dose mostly 46.1 µM), actives largely listed as inhibitors. AID 588855, 2011. hit rate 1.2% among 410,000. HepG2 CAGA-GFP TGF-b/SMAD3 reporter, GFP fluorescence, 18 h; TGF-beta stimulated, 500 pg/mL final; note: nearly all actives have a fitted effect of over 65% in size
#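 Inhibition was scored as loss of TGF-beta-induced (500 pg/mL final, 18 hours, 37 degrees C) GFP in HEPG2 cells carrying a CAGA-GFP reporter, in DMEM with 1% FBS. Well GFP was summed per cell; Activity was normalised to unstimulated and stimulated DMSO wells, then concentration-response fitting.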
# TDP1 block: qHTS Assay for Inhibitors of Tyrosyl-DNA Phosphodiesterase (TDP1) | Potency, µM (doses to about 130 µM), hits mostly inhibitors | hit rate 0.28% among 350,000 | recombinant TDP1, AlphaScreen DNA substrate cleavage; note: nearly all actives have a fitted effect of over 40% in size
# Target sequence (Q9NUW8 whole entry, looked up): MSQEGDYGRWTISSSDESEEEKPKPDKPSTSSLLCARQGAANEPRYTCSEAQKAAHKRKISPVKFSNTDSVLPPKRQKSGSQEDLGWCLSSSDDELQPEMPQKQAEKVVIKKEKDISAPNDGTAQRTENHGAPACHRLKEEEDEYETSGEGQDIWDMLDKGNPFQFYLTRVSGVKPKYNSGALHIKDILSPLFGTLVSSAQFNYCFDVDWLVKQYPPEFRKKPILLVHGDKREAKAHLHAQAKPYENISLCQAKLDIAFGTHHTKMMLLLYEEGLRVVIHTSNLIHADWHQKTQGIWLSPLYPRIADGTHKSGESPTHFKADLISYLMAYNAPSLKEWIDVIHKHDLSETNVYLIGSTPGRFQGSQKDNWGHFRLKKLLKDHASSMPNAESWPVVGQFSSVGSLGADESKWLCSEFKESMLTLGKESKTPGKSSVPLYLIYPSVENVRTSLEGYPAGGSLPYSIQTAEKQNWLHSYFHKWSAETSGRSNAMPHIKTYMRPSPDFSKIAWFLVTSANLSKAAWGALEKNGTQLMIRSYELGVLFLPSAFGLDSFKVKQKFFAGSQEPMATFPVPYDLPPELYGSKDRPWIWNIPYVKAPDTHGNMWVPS
#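 Recombinant E. coli-expressed Tdp1 (1 nM) preincubated with compound 15 min at RT, then 5'-biotin/3'-phosphotyrosine-FITC DNA substrate (15 nM) added for 5 min. AlphaScreen beads (10 ug/ml) added, 10 min RT; tyrosine-FITC cleavage read as signal loss.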
# TDP1 cell noCPT: qHTS for Inhibitors of human tyrosyl-DNA phosphodiesterase 1 (TDP1): qHTS in cells in absence of CPT; hit rate 15% among 420,000; AID 686978, 2013; Potency, µM (series often up to 46.2 µM), hits mostly inhibitors; DT40 Tdp1-/- hTDP1 cells, no CPT, ATP luminescence, 48 h; note: nearly all actives have a fitted effect of over 55% in size
#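 Chicken DT40 Tdp1-/- cells complemented with human TDP1, screened without camptothecin (DMSO vehicle only), 400 cells/well. Compounds pin-transferred, cells incubated at 37 °C for at least 48 hr. Growth read as ATP-dependent luminescence (CellTiter-Glo, 30 min at RT).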
# TDP1 cell CPT: qHTS for Inhibitors of human tyrosyl-DNA phosphodiesterase 1 (TDP1): qHTS in cells in presence of CPT; chicken DT40 Tdp1-/-;hTDP1 cells + 20 nM CPT, ATP luminescence, 48 h; Potency, µM (highest dose often 46.2 µM), most hits filed as inhibitors; hit rate 12% among 420,000; AID 686979, 2013; note: nearly all actives have a fitted effect of over 55% in size
#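 Cell growth measured by CellTiter-Glo luminescence after a minimum 48 h, 37 C compound exposure with 20 nM CPT in Tdp1-knockout DT40 cells stably expressing hTDP1, seeded 400/well; qHTS titration format.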
# HepG2 tox: qHTS for Inhibitors of TGF-b: Cytotox Counterscreen. HepG2 CAGA-GFP viability, ATP luminescence, 18 h. Potency, µM (doses to about 46.1 µM), usual class: cytotoxic. hit rate 0.76% among 410,000
#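 HepG2 CAGA-GFP cells (1000/well, DMEM with 1% FBS) received compound, then TGF-beta at 500 pg/mL final, and were incubated 18 hours at 37 degrees C. Viability was read by CellTiter-Glo luminescence. Media-only wells were set as complete cell-killing and DMSO as no toxicity.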
# A number is an active result; 0 = inactive; ? = inconclusive; - = no result shown; [ ] = another dose, or the depositor's remark. This is a sample that favours compounds with a hit; in the whole collection about 19% have one here. Unless noted, calls come from the whole dose curve; as a rule, active = well fitted curve in the direction sought with a large enough effect; inconclusive = small, poorly fitted or top-dose-only effect, or another doubt; inactive = no such curve, though single readings can be large; an effect the other way counts as inactive or inconclusive.
SMILES,IL-1B inflam inh,TGFb inhibitor,TDP1 block,TDP1 cell noCPT,TDP1 cell CPT,HepG2 tox
CC(=O)c1cccc(Nc2nc(-c3sc(C)nc3C)cs2)c1,-57,0,0,?,?,0
CN(Cc1ccc([N+](=O)[O-])cc1)c1ccccc1,0,0,-,0,0,0
CCCC/C(O)=C1\C(=O)CC(C)(C)CC1=Nc1ccccc1OC,0,0,0,?,?,0
COc1cc(COc2ccc3c(C)c(Cc4ccccc4)c(=O)oc3c2C)cc(OC)c1OC,0,0,0,18.4µM,20.6µM,0
COc1cc(Cl)c(C)cc1NC(=O)c1c(C)oc2nc(C)nc(N3CCCC3)c12,-,0,0,?,?,0
CCOc1ccc(NC(=O)CN2C(=O)CC(C)Sc3ccccc32)cc1 (stereo not drawn),-,0,0,-,-,0
CN(C)c1ccc(CNC(=O)CCCN2C(=O)c3cccnc3Oc3ccc(Cl)cc32)cc1,-,0,0,?,18µM,0
CCc1ccc(OCC(=O)Nc2ccc3c(c2)OCCO3)cc1,0,0,0,0,0,0
Cn1cc(C(=O)NCCc2ccccc2)c(=O)c2cc(S(=O)(=O)N3CCCCCC3)ccc21,-,0,0,?,0,0
CNC(=O)/C(C#N)=C/c1c(N2CCN(c3ccccc3)CC2)nc2c(C)cccn2c1=O,0,0,-,15µM,?,0
CCc1ccc(S(=O)(=O)Nc2cccc(-c3ccc(OC)nn3)c2)s1,-,0,0,9.2µM,12µM,0
O=C(c1ccco1)N1CCN(C(=O)N2CCOCC2)CC1,0,0,0,0,0,0
COc1cccc2[nH]c(C(=O)NCC3CCCO3)cc12 (stereo not drawn),0,0,-,0,0,0
COc1ccc(C(CCN(Cc2ccc(OC)c(OC)c2)C(C)=O)c2ccccc2)cc1 (stereo not drawn),?,0,0,21µM,21µM,0
C=CCC[C@@H](Cc1ccc(F)cc1)C(=O)OC[C@@H](NC(=O)[C@@H](CC=C)CC(=O)N[C@@H](CO)Cc1ccccc1)C(C)(C)C,?,?,0,?,23.1µM,0
Cc1ccc(C)c(-c2ccc(C(=O)O)o2)c1,-,-,0,-,-,-
Cc1c(NC(=O)c2sc3ccccc3c2Cl)cccc1-c1nc2ccccc2o1,-,0,0[12.3 µM],0,0,0
Clc1ccccc1CN(Cc1ccccc1)C(c1cccs1)c1nnnn1C1CCCC1 (stereo not drawn),?,0,0,21µM,?,0
O=C(Nc1cccc(C(=O)Nc2cccc(Br)c2)c1)c1ccccc1,0,0,-,?,23µM,0
Cc1ccc(Nc2nc(C#N)nc(NC3CCCC3)n2)cc1,-,-,0,-,-,-
COc1ccc(N(CC(=O)NCCSC2CCCCC2)S(=O)(=O)c2ccccc2)c(OC)c1,-,-,0,-,-,-
COC(=O)c1ccc(CSc2nnc(C)s2)cc1,0,0,0,10.3µM,11.6µM,0
CCN1C(=O)[C@H]2[C@@H](c3ccc(C)cc3)N[C@]3(CCCN(Cc4ccc(F)cc4)C3=O)[C@H]2C1=O,0,0,-,?,?,0
CC1C(=O)N(Cc2cn(CC3CCCCC3)nn2)CCS(=O)(=O)N1Cc1ccc(-c2ccc(F)nc2)cc1 (stereo not drawn),0,0,-,0,?,0
CC(C)NC(=O)c1ccc(-n2c(-c3ccccc3)cc3c2CCCC3)cc1,-,?,0,?,?,0
SMILES,IL-1B inflam inh,TGFb inhibitor,TDP1 block,TDP1 cell noCPT,TDP1 cell CPT,HepG2 tox
Cc1ccc(-c2nc(SCC(=O)Nc3cc(C)on3)c3c(=O)n(C)c(=O)n(C)c3n2)cc1,0,0,0,14.6µM,11.6µM,0
COc1ccc(CC(=O)NCc2nc3cccnc3n2Cc2ccc(C)cc2)cc1OC,-,0,-,?,?,0
S=C(c1ccc(N2CCOCC2)cc1)N1CCOCC1,0,0,0,0,?,0
C=CCN=c1sc(C(=O)OC)cc(=O)n1CC=C,0,0,0,0,15µM,0
Cc1ccc(NCCC(=O)c2cccs2)cc1Cl,0,0,0,9.2µM,7.31µM,0
CN(C)C1=NC[C@H](Cc2ccccc2)N1CC1CCCC1,0,0,0,23.1µM,14.6µM,0
CCn1c(=O)sc2cc(NC(=O)c3cccc(OC)c3)ccc21,-,0,0,?,?,0
Cc1cc(C)c(S(=O)(=O)/N=C2\C=C(Nc3ccc(C(=O)O)cc3)C(=O)c3ccccc32)c(C)c1,-104,?,0,3.7µM,3.7µM,16µM
COc1ccc(C2=NN(C(=O)CCC(=O)O)C(c3ccc(OC)cc3)C2)cc1 (stereo not drawn),0,0,-,0,0,0
Cc1cc(Cl)ccc1NC(=O)CSc1nc2c(c(=O)[nH]1)CCC2,-,-,0,0,0,0
Cc1cc(Cl)n2ncc(-c3ccccc3)c2n1,-99,0,0,29µM,?,0
CCN(CC)CCSc1nnc2c3cc(F)ccc3n(Cc3ccccc3)c2n1,-64,0,-,?,?,0
O=C(NCc1cccc(Cl)c1)c1cnn2c1NC(c1ccco1)CC2C(F)(F)F (stereo not drawn),-53.0,0,0,16.4µM,18.4µM,0
CC(=O)Nc1cccc2c1C(=O)N(c1ccc(OC(C)=O)cc1)C2=O,0,0,0,0,0,0
C=C1c2cccc(C(F)(F)F)c2O[C@H](C(=O)OCC)C1OC (mixture of isomers),-,-,0,-,-,-
CCC1Oc2ccc(C)cc2N(CC(=O)NCCc2ccccc2)C1=O (stereo not drawn),-,0,0,0,0,0
CC(C)CN(C(=O)COc1ccc(C(C)(C)C)cc1)C1CCS(=O)(=O)C1 (stereo not drawn),0,0,0[0.505 µM],23.1µM,0,0
CS(=O)(=O)c1cc([N+](=O)[O-])c(Sc2nc3ccccc3[nH]2)c([N+](=O)[O-])c1,0,?,0,4.61µM,2.91µM,0
CCOc1ccc(-n2c(-c3ccccc3)c[nH]c2=S)cc1,0,0,0,?,?,0
Cc1cccc(C)c1NC(=O)Cn1c(=O)n(Cc2ccc3c(c2)OCO3)c(=O)c2oc3ccccc3c21,-,0,0,4.6µM,5.2µM,0
